# Screens (PubChem)
# BJeLR viability = BJeLR cell viability loss | BJeLR (HRASV12) viability, CellTiter-Glo ATP luminescence, 48 h | inhibition, % (concentration not given with the values) | 0.17% of 300,000 active; in the data active means inhibition above about 50%
# Mtb FBA inh = inhibits M. tuberculosis FBA enzyme. 2.3% of 360,000 active. purified M. tuberculosis FBA, fluorescence read-out. inhibition, % at 1 µM. AID 588726; in the data active means inhibition above about 27%
# Target sequence (P9WQA3 whole entry, looked up): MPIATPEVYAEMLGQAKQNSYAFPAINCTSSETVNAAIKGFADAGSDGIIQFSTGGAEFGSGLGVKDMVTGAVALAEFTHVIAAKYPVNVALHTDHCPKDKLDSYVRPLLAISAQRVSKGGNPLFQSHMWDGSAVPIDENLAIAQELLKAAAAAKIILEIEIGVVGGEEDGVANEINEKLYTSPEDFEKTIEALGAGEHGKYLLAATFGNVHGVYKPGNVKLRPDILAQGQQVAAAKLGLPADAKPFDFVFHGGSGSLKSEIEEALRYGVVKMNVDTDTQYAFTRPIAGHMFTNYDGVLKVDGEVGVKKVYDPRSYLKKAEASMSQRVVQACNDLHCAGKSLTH
# RecA intein inh = inhibitors of M. tuberculosis RecA intein splicing; 0.75% of 290,000 active; P9WHJ3; inhibition, % (concentration not given with the values); cell-free RecA intein splicing, fluorescence; in the data active means inhibition above about 30%
# GDH-TPI inh = GDH-TPI coupled enzyme inhibition counter-screen; inhibition, % at 4.8 µM; GDH-TPI coupled enzyme counterscreen, NADH absorbance; 1.2% of 360,000 active; in the data active means inhibition above about 30%
# PrPC TRFRET = inhibitors of human cell surface prion protein PrPC | inhibition, % at 13.8 µM | AID 720596 | 0.43% of 370,000 active | P04156 | TR-FRET read-out; in the data active means inhibition above about 24%
# Numbers stand for hits; – = inactive; · = no result shown; + = active, no number. Most compounds without a hit are left out; they make up all but 4.2% or so of the library.
SMILES,BJeLR viability,Mtb FBA inh,RecA intein inh,GDH-TPI inh,PrPC TRFRET
O=C1c2ccccc2NC(c2ccccc2)N1/N=C/c1ccccc1 (stereo not given),–,–,–,–,–
COc1ccccc1[C@@H]1C(c2cccc(Cl)c2)=NN(c2ccccc2)[C@H]1C(=O)N1CCOC1=O,–,–,–,–,·
CC1CCCN(c2ccc([N+](=O)[O-])cc2C(=O)c2ccccc2)C1 (stereo not given),58,–,–,–,–
CCc1cc(=O)oc2c3c(cc(OCC(=O)NCCCCCC(=O)O)c12)OC(C)(C)CC3,–,+,–,–,–
COP(=O)(OC)c1nc(-c2cccc3ccccc23)oc1NCCc1ccccc1,–,+,–,–,–
CCOc1ccc2c(C)c(Cl)c(=O)oc2c1,–,+,–,–,–
O=C(CCS(=O)(=O)c1ccccc1)Nc1ccc(F)cc1F,·,·,·,·,–
Cc1cc(=O)n2[nH]c(-c3ccccc3)cc2n1,–,–,–,–,–
CN1/C(=C\C(=O)COC(=O)Cn2nnc(-c3ccccc3)n2)C(C)(C)c2ccccc21,–,–,–,34,–
CN(C)S(=O)(=O)c1cccc(C(=O)N/N=C\c2ccnc3ccccc23)c1,·,·,·,·,–
Cc1cc(=O)oc2cc(OCC(=O)N3CCOCC3)ccc12,–,–,–,–,–
CC1CCCCC1NC(=O)NC(=O)COC(=O)c1nccnc1N (stereo not given),·,118,·,–,–
CCOC(=O)CNc1c(-c2ccc(OC)cc2)nc2ccc(Cl)cn12,–,–,–,–,–
O=C(COc1ccccc1F)Nc1nnc(-c2ccncc2)s1,–,–,–,–,–
CN1C(=O)C2(Nc3ccccc3-c3nc4ccccc4n32)c2ccccc21 (stereo not given),–,–,–,–,–
NCCSC1CC(=O)N(c2ccc(Cl)c(Cl)c2)C1=O (stereo not given),–,47,–,–,–
CCOCC(=O)Nc1cc(-c2cn3cccnc3n2)ccc1C,–,+,–,–,·
CC(C)(C)c1[nH]nc2c1C(C1C=CCCC1)C(C#N)=C(N)O2 (stereo not given),–,–,–,–,–
O=C(N/N=C/C=C\c1ccco1)c1cccnc1,–,–,–,33,–
O=S(=O)(N/N=C\C=C\c1ccccc1)c1ccc(Cl)cc1,–,–,–,59,–
CNc1ccc(-c2cccc(C(C)=O)c2)cn1,·,–,·,–,–
Nc1[nH]c(C(=O)c2ccc(Br)cc2)c(-c2ccncc2)c1C(=O)NCCc1c[nH]c2ccccc12,·,·,·,·,–
CCCN(CCC)C(=O)c1cc2c(=O)[nH]c3ccc(C)cc3c2s1,–,–,–,–,–
CCN(CC)Cc1c(O)c(Cl)cc2c(C)cc(=O)oc12,–,+,–,–,–
Cc1ccc(-n2nc(C)c3c2OC(N)=C(C#N)C3c2ccncc2)cc1 (stereo not given),–,–,·,–,–
SMILES,BJeLR viability,Mtb FBA inh,RecA intein inh,GDH-TPI inh,PrPC TRFRET
CN(C)c1ccc(C=Nc2ccccc2C(N)=O)cc1,·,–,·,38,–
CCCCNC(=O)OCCCN1CCC2(CCC(c3ccccc3)CC2)C1 (stereo not given),·,·,·,·,–
CC1(C)Cc2c(sc3nc[nH]c(=O)c23)CO1,–,–,–,–,–
CSc1nnc2c(=O)[nH]c(=O)n(C)c2n1,·,–,·,–,–
COC(=O)C[C@H]1CC[C@H](NC(=O)c2ccc(F)cc2)[C@@H](CO)O1,·,·,·,·,–
Cc1ccccc1Cn1cc(CN2[C@@H](CC(C)C)COc3cccc(F)c3S2(=O)=O)nn1,·,·,·,·,–
O=S(=O)(Nc1cc(Sc2cccc3cccnc23)c(O)c2ccccc12)c1ccccc1,125,·,–,·,–
O=C(NCc1ccccn1)c1ccc(=O)oc1,–,–,–,38,–
CC(O)Cc1nsc(NC(=O)c2ccc(Br)o2)n1 (stereo not given),–,–,–,42,–
CCc1cc(=O)oc2c3c(cc(OCC(=O)Nc4cccnc4)c12)OC(C)(C)CC3,–,34,–,–,–
CCC[C@@H](/C=C/C(=O)OC(C)(C)C)Sc1ccccc1OC,·,·,·,·,–
Cc1ccc(-c2nc(C(=O)NCC3CCCO3)cc3c2[nH]c2ccccc23)cc1 (stereo not given),–,–,–,–,–
COc1cc(NC(=O)Cn2ncc(Cl)c(Cl)c2=O)c(C)cc1[N+](=O)[O-],–,–,53,–,–
O=C(N/N=C/c1c(F)cccc1Cl)C1CC1,–,–,–,–,–
Nc1ncc(-c2ccccc2)n1CC1CCCO1 (stereo not given),–,–,–,–,–
COc1ccc(Nc2cc3n(c(=O)n2)CCc2cc(OC)c(OC)cc2-3)c(C)c1,–,–,–,33,–
Cc1ccc2[nH]c(O)c(N=NC(N)=S)c2c1,–,–,–,38,–
CCCCCCNC(=O)C1CSCCS(=O)(=O)N1Cc1ccc(OC)cc1 (stereo not given),·,·,·,·,–
CN1/C(=C\C(=S)NC(=O)c2ccc([N+](=O)[O-])cc2)C(C)(C)c2ccccc21,–,–,–,–,–
O=C(NCCc1ccccc1)OCc1cn(Cc2cccc(C(F)(F)F)c2)nn1,·,·,·,·,–
Cc1cc(C(=O)N/N=C/c2ccc([N+](=O)[O-])o2)c(C)o1,–,–,–,41,–
C=CCn1c(=N)c(C(=O)NCCCOC)cc2c(=O)n3ccccc3nc21,–,+,–,–,–
O=C(Nc1ccc2c(c1)OCCO2)C1C(=O)Nc2ccccc2C(=O)N1C1CCCCC1 (stereo not given),·,·,·,·,–
O=C(c1ccncc1)N1CC[C@H]2[C@H](CCCN2Cc2cc(F)cc(F)c2)C1,·,·,·,·,–
CCOC(=O)C(O)C1CCc2c([nH]c3ccc(C)cc23)C1=O (stereo not given),–,–,–,–,–
SMILES,BJeLR viability,Mtb FBA inh,RecA intein inh,GDH-TPI inh,PrPC TRFRET
CN(C)c1nc(OCCNC(=O)Nc2ccccc2)nc(N(C)C)n1,–,–,–,–,–
Cc1c(C)c2cc(Cl)c(O)c(CN3CCCC(C)C3)c2oc1=O (stereo not given),–,+,–,–,–
Brc1ccc2nc(-c3ccc(CN4CCC(c5nc6ccccc6[nH]5)CC4)cc3)c(-c3ccccc3)nc2c1,·,·,·,·,–
Cc1cc2ccccc2c(=O)[nH]1,–,–,–,–,–
Cc1c(O)ccc2c3c(c(=O)oc12)CCCC3,·,193,·,–,–
COc1cc2cc(C(=O)N3CCN(Cc4ccc5c(c4)OCO5)CC3)c(=O)oc2cc1OC,–,+,–,–,–
O=C(N/N=C/c1ccc([N+](=O)[O-])cc1)c1cccc(N2CCCC2=O)c1,–,–,–,40,–
O=C(N/N=C/c1cccc(Oc2ccccc2)c1)c1ccc(O)cc1O,–,–,–,34,–
COc1ccc(C)c(NC(=O)[C@@H]2CCCN2S(=O)(=O)c2cccc3cccnc23)c1,·,·,·,·,–
COc1ccccc1/C=C/C=N/n1c(-c2n[nH]c3c2CCC3)n[nH]c1=S,–,–,·,33,–
